This note sets out measurements from PubChem BioAssay (NCI).

This is part of a sample that, as a whole, favours compounds with a hit. Of some 79,000 tested, about 15% had one in any assay. A number with no mark means an inactive call. Activity calls are given as the source filed them. Rule as the data show it: active = growth inhibition above about 70%; inactive = the rest.

The first test can be described thus: NCI Yeast Anticancer Drug Screen. Data for the bub3 strain (AID 167). To be noted: S. cerevisiae bub3 mutant strain, at 50.0 µM, active compounds read high. The method in brief: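 Screening used yeast with an engineered genetic alteration affecting cell cycle control. Compound-exposed cultures were compared with vehicle cultures, and reduced growth was taken as inhibition.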
With `CSc1nc(C)cc(Nc2ccc(O)c(CN3CCOCC3)c2)n1`, the growth inhibition is -52%.
The same measure, in the same setting: with `O=C(Nc1cccc(F)c1)Oc1ccc(OCc2ccccc2)cc1` the figure was 17.9%; with `Cc1nc2ccccn2c1N=Nc1ccc(C(=O)NN)cc1`, -10.8%.
As for `CC1(C)c2ccccc2C(=O)C12CCC(=O)CC2`, the growth inhibition was 18.9%.
Regarding `O=C1C(=S)Nc2cccc(F)c21`, the growth inhibition is 43.7%.
With `COc1ccccc1OC(=O)Nc1ccc(S(=O)(=O)N(C)C)cc1`, the growth inhibition was 8.65%.
Still for that read-out and setting: with `N#Cc1ccccc1NC(=O)Nc1ccc(Cl)cc1Cl` the figure was 4.35%; with `Cc1nn(C(=O)c2ccc(Cl)cc2)c2c1C(c1ccc(Cl)cc1)SC(N)=N2` (configuration not stated), -19.4%; with `CC1CCCC(=O)CC1` (configuration not stated), -0.45%.
Still for that read-out and setting: with `CC(C)(C)c1ccc(OS(=O)(=O)c2ccccc2)c(Cl)c1` the figure was 1.5%.
On the same count and under the same terms, the figure for `CCCCOC(=O)CC1CCCCC1` is -5.6%.
For `COc1ccc(OC(=O)Nc2cccc(C(C)=O)c2)cc1`, the growth inhibition was 22.1%.
The same measure, in the same setting: with `OC12CC/C(=N/OCc3ccccc3)CC1c1ccccc12` (configuration not stated) the figure was -36.1%; with `CC(C)(C)NC(=O)NCCCCCCNC(=O)NC(C)(C)C`, 8.05%; with `c1ccc(P(CCCP(c2ccccc2)c2ccccc2)c2ccccc2)cc1`, -0.05%.
`CC(=O)NC(C=O)OCC=O` (configuration not stated): the growth inhibition was -29.1%.
On the same count and under the same terms, with `CCCc1nc2c([nH]1)c(=O)n(C)c(=O)n2C` the figure was -21.1%.
`CC(=O)NOCC1NC(=O)C(CONC(C)=O)NC1=O` (configuration not stated): the growth inhibition is -48.2%.
The same measure, in the same setting: with `CCN=C(N)CSS(=O)(=O)O` the figure was -22%.
As for `CCOc1ccc2c(c1)C(C)(C)CCC2(C)C`, the growth inhibition was 1.4%.
Same read-out and setting: with `CC(C)(C)NC(=O)C12C3C4C1C1C2C3C41C(=O)NC(C)(C)C` (configuration not stated) the figure was -26.1%.
Still for that read-out and setting: with `O=C1c2ccccc2-c2ccc(N3C(=O)c4c(Br)c(Br)c(Br)c(Br)c4C3=O)cc21` the figure was -4.6%.

A short description of another test: NCI Yeast Anticancer Drug Screen. Data for the mlh1 rad18 strain (AID 175). The conditions noted are these: S. cerevisiae mlh1 rad18 strain growth inhibition; at 50.0 µM; active compounds read high. The method, boiled down: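 Steps: expose repair-defective yeast to compound; measure growth; express inhibition against vehicle-treated controls.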
In the case of `Cc1ccc(C(N)=O)cc1`, the growth inhibition was 42.1%.
Same read-out and setting: the figure for `O=C1CC2(CCN(Cc3ccccc3)CC2)C(=O)N1N1CCCCC1` is 50.4%.
Take `O=[N+]([O-])c1ccc(SN2CCCCC2CC2CCCCC2)c([N+](=O)[O-])c1` (configuration not stated): the growth inhibition is 3.1%.
Same read-out and setting: the figure for `O=P(OC1=NCCN1Cc1ccccc1)(OC1=NCCN1Cc1ccccc1)N1CC1` is -6.2%; for `Nc1ccc(N(C(=O)c2ccccc2)C(=O)c2ccccc2)c(-c2ccccc2)c1` it is 22.9%; for `C[C@@H](CC(=O)O)OC1OC(COC(=O)C(C)(C)C)C(OC(=O)C(C)(C)C)C(OC(=O)C(C)(C)C)C1OC(=O)C(C)(C)C` (some centres not stated) it is 85.8% (active).
Same read-out and setting: with `OCCNCc1cccc(-c2ccccc2)c1O` the figure was 16.9%.
`Cc1ccc2cccnc2c1`: the growth inhibition is 5%.
Same read-out and setting: with `NCCNC(=O)c1ccccc1` the figure was 4.65%; with `COC(=O)N1N=C(c2ccccc2)C(C(=O)OC)(C(=O)OC)c2ccccc21`, 36.8%.
The same measure, in the same setting: with `CCOP(=O)(OCC)C(Cc1cn(S(=O)(=O)c2ccc(C)cc2)cn1)C(=O)O` (configuration not stated) the figure was -17.4%; with `O=C(O)c1cc(C(=O)O)nc(C(=O)O)c1`, -0.6%; with `NC(=O)N/N=C/c1ccccc1N`, -2.7%.
Take `O=C(O)C1OCOC2C(CO)OCOC12` (configuration not stated): the growth inhibition is 11.1%.
Same read-out and setting: the figure for `CC(C)(C)/C(=N\O)c1ccccc1` is -23.3%; for `CN(C)CCN(C)CC(C)(C)C(=O)/C=C/c1ccccc1` it is -15.4%.
Still for that read-out and setting: the figure for `CC(c1ccccc1)C1(C)NC(=O)NC1=O` (configuration not stated) is -10.1%.
The same measure, in the same setting: the figure for `CC(=O)OCCn1c([N+](=O)[O-])cnc1/C=[N+](/C)[O-]` is 33.3%.
Regarding `CSc1nc(C)cc(Nc2ccc(O)c(CN3CCOCC3)c2)n1`, the growth inhibition is 9.4%.
Still for that read-out and setting: the figure for `O=C(Nc1cccc(F)c1)Oc1ccc(OCc2ccccc2)cc1` is 16%.
Same read-out and setting: with `Cc1nc2ccccn2c1N=Nc1ccc(C(=O)NN)cc1` the figure was -18.4%.
Turning to `CC1(C)c2ccccc2C(=O)C12CCC(=O)CC2`, the growth inhibition was 17.5%.
The same measure, in the same setting: the figure for `O=C1C(=S)Nc2cccc(F)c21` is 33%; for `COc1ccccc1OC(=O)Nc1ccc(S(=O)(=O)N(C)C)cc1` it is 6.65%.
On the same count and under the same terms, with `N#Cc1ccccc1NC(=O)Nc1ccc(Cl)cc1Cl` the figure was 10.6%.
The same measure, in the same setting: the figure for `Cc1nn(C(=O)c2ccc(Cl)cc2)c2c1C(c1ccc(Cl)cc1)SC(N)=N2` (configuration not stated) is 12.9%; for `CC1CCCC(=O)CC1` (configuration not stated) it is 6.5%.
For the molecule `CC(C)(C)c1ccc(OS(=O)(=O)c2ccccc2)c(Cl)c1`, the growth inhibition was 0.85%.
Same read-out and setting: with `CCCCOC(=O)CC1CCCCC1` the figure was -10.2%; with `COc1ccc(OC(=O)Nc2cccc(C(C)=O)c2)cc1`, 3.15%; with `OC12CC/C(=N/OCc3ccccc3)CC1c1ccccc12` (configuration not stated), 0.45%.
Consider `CC(C)(C)NC(=O)NCCCCCCNC(=O)NC(C)(C)C`, for which the growth inhibition was -7.9%.
On the same count and under the same terms, with `c1ccc(P(CCCP(c2ccccc2)c2ccccc2)c2ccccc2)cc1` the figure was -15.8%; with `CC(=O)NC(C=O)OCC=O` (configuration not stated), -46.9%.
As to `CCCc1nc2c([nH]1)c(=O)n(C)c(=O)n2C`, the growth inhibition is 22.6%.
Same read-out and setting: the figure for `CC(=O)NOCC1NC(=O)C(CONC(C)=O)NC1=O` (configuration not stated) is -54.6%; for `CCN=C(N)CSS(=O)(=O)O` it is -16.7%; for `CCOc1ccc2c(c1)C(C)(C)CCC2(C)C` it is 6.05%.
On the same count and under the same terms, with `CC(C)(C)NC(=O)C12C3C4C1C1C2C3C41C(=O)NC(C)(C)C` (configuration not stated) the figure was -19.5%.
Same read-out and setting: the figure for `O=C1c2ccccc2-c2ccc(N3C(=O)c4c(Br)c(Br)c(Br)c(Br)c4C3=O)cc21` is -17.5%.
